Screens: PubChem BioAssay, National Center for Advancing Translational Sciences (NCATS)
LDHA block: blocks human lactate dehydrogenase A. P00338. purified LDHA, NADH/diaphorase-resazurin fluorescence; hits give low values. activity change, % (values are at about 110 or 230 µM). actives 0.15% (n = 480,000); in the data active = activity change below about -30%; inconclusive = mostly about -25% to -30%;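 note: plate controls were DMSO wells for no effect and wells without enzyme for full effect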
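Human LDH5 at 2 nM final in Tris HCl pH 7.4 with 0.06 mM NADH and 0.2 mM pyruvate, reacted 5 minutes at room temperature. Remaining NADH coupled via diaphorase/resazurin; resorufin fluorescence read at 0 and 20 minutes, normalized to enzyme-free and DMSO wells.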
TDP1 cell noCPT: qHTS for Inhibitors of human tyrosyl-DNA phosphodiesterase 1 (TDP1): qHTS in cells in absence of CPT. DT40 Tdp1-/- hTDP1 cells, no CPT, ATP luminescence, 48 h. Potency, µM (series often up to 46.2 µM), for the others: top-dose activity change, negative = growth inhibition, usual class: inhibitors. actives 15% (n = 420,000). AID 686978, 2013; note: potency is the fitted concentration of half-maximal effect; nearly all actives have a fitted effect of over 55% in size
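Chicken DT40 Tdp1-/- cells stably complemented with human TDP1 were seeded at 400 cells/well with DMSO in place of 20 nM camptothecin. After compound pinning, cells grew at least 48 hr at 37 °C; viability read by CellTiter-Glo luminescence.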
VP16 counter: inhibits Gal4-VP16 luciferase reporter, ROR gamma counter-screen | Drosophila S2 Gal4-VP16 UAS-luciferase, luminescence, 20 h | Potency, µM (series often up to 53.6 µM), for inactives: top-dose activity, negative = inhibition, usual class: inhibitors | actives 3.5% (n = 310,000);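 note: Gal4-VP16 expression switched on by copper sulfate through the metallothionein promoter; potency is the fitted concentration of half-maximal effect; nearly all actives have a fitted effect of over 50% in size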
IL1B secr inh: inhibitors of inflammasome signaling (IL-1 beta secretion); actives 4.7% (n = 360,000); activity change, % at 57.5 µM; THP-1 LPS/ATP IL-1B secretion, AlphaLISA, 16 h; hits give low values; in the data active = activity change below about -50%; inconclusive = mostly about -30% to -49%
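Secreted IL-1B measured by AlphaLISA bead assay after 16 h compound exposure of THP-1 cells; compounds (final up to 57.5 uM) added 1 h before LPS (250 ng/mL) and ATP (1.25 mM) stimulation; lower signal means less secretion.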
DT40 TDP1 CPT: growth inhibition of DT40 Tdp1-/-;hTDP1 cells with camptothecin (screen for TDP1 inhibitors) | chicken DT40 Tdp1-/-;hTDP1 cells + 20 nM CPT, ATP luminescence, 48 h | Potency, µM (series often up to 46.2 µM), for inactives: at the top dose activity change, negative = growth inhibition, usual class: inhibitors | actives 12% (n = 420,000) | AID 686979; note: potency is the fitted concentration of half-maximal effect; nearly all actives have a fitted effect of over 55% in size
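Chicken DT40 Tdp1-/- cells stably complemented with human TDP1 were seeded at 400 cells/well in medium containing 20 nM camptothecin, exposed to pin-transferred compounds, and grown at 37 °C for at least 48 hr. Viability was read as ATP luminescence.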
RORgamma inh: inhibitors of mouse ROR gamma transcriptional activity. P51450. Drosophila S2 Gal4-RORgamma UAS-luciferase reporter, 20 h. Potency, µM (highest dose often 53.6 µM), inactives show top-dose activity change, negative = inhibition, actives largely listed as inhibitors. actives 5.4% (n = 310,000). AID 2551; note: potency is the fitted concentration of half-maximal effect; nearly all actives have a fitted effect of over 60% in size
Target sequence (P51450 whole entry, looked up, the tested form may be a part): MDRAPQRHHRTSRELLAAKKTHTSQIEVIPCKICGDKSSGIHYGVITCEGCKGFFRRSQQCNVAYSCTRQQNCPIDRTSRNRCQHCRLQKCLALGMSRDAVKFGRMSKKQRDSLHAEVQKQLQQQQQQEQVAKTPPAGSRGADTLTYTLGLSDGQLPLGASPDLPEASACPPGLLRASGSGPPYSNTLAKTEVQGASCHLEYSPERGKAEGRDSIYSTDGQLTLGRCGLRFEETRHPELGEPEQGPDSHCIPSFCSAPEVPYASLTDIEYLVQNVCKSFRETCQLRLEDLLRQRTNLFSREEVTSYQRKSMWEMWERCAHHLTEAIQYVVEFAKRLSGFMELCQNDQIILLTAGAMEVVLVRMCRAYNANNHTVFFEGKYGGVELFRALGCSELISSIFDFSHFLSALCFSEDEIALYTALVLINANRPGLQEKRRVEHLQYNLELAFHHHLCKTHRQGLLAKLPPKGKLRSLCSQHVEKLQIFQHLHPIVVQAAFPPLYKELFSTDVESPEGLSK
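Compounds are pin-transferred onto Drosophila Schneider cells expressing a copper-inducible Gal4–ROR gamma transactivation domain fusion. After 1 hr, copper sulfate is added to 700 uM final; luciferase is read 20 hr later.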
The depositor's hits bear a star. This is a sample that favours compounds with a hit; in the whole collection about 18% have one here. Unless noted, calls come from the whole dose curve; as a rule, active = well fitted curve in the direction sought with a large enough effect; inconclusive = small, poorly fitted or top-dose-only effect, or another doubt; inactive = no such curve, though single readings can be large; an effect the other way counts as inactive or inconclusive. Unless noted, % is set by controls: 0 for no effect and ±100 for the full control effect.

`CCOC(=O)c1cc(-c2ccc(N)cc2)sc1N` gave LDHA block 1.8, TDP1 cell noCPT 20.6µM*, VP16 counter 26.8%, IL1B secr inh inconclusive, DT40 TDP1 CPT 18.4µM* and RORgamma inh 37.9%.
`CCOC(=O)N1CCN(C(=O)CNC(=O)c2cc3cc(OC)c(OC)cc3n2C)CC1` gave LDHA block -2.6.
Screening CC(C)c1cnc2c(c1SCc1cccc(C(F)(F)F)c1)c(=O)n(C)c(=O)n2C returned LDHA block -13.2, TDP1 cell noCPT 23.1µM* and DT40 TDP1 CPT inconclusive.
Screening CC(C)(C)OC(=O)C(Cl)(C(=O)OC(C)(C)C)c1ccc2nnnn2n1 returned LDHA block 3.0, TDP1 cell noCPT inconclusive, VP16 counter inconclusive, IL1B secr inh -79.3*, DT40 TDP1 CPT inconclusive and RORgamma inh 12.6µM*.
COc1cc(NC(=O)c2ccccc2)c(OC)cc1NC(=O)CN1CCCCC1 was read as LDHA block -0.5, TDP1 cell noCPT 20µM*, VP16 counter -0.9%, IL1B secr inh inconclusive, DT40 TDP1 CPT inconclusive and RORgamma inh -28.9%.
Screening COc1cccc(Nc2nc(-c3ccc(CC(=O)N4CCOCC4)s3)cs2)c1 returned LDHA block 0.5.
Screening COc1ccccc1OCCn1c(C)nc2cc(C)c(C)cc21 returned LDHA block 6.6.
Screening COc1cccc(CNC(=O)CN(c2ccc(C(C)C)cc2)S(=O)(=O)c2c(C)n[nH]c2C)c1 returned LDHA block 0.7, TDP1 cell noCPT 23.1µM* and DT40 TDP1 CPT 16.4µM*.
For O=C(CN1CCCCCC1)Nc1nc(-c2ccccc2)cs1 the results were LDHA block 6.0.
`Cc1ccc(C2=NN(C(=O)c3ccccc3F)C(c3ccccc3F)C2)cc1` (stereo unspecified) gave LDHA block -1.3, TDP1 cell noCPT 20.6µM*, VP16 counter -5.2%, IL1B secr inh -15.6, DT40 TDP1 CPT 20.6µM* and RORgamma inh -17.9%.
Cc1cc(C)c2c(=O)cc(C(=O)Nc3ccc(S(=O)(=O)Nc4nccc(C)n4)cc3)oc2c1 was read as LDHA block 3.8.
Screening COC(=O)c1c(-c2cccs2)csc1NC(=O)c1cc(OC)c(OC)c(OC)c1 returned LDHA block -7.0, TDP1 cell noCPT 5.8µM* and DT40 TDP1 CPT 9.2µM*.
For CCOC(=O)C(=Cc1ccc(F)cc1)C(=O)OCC the results were VP16 counter inconclusive and RORgamma inh 10µM*.
Cc1c(C)n(Cc2ccccc2)c2ccc(C(=O)N3CCN(c4ccc(F)cc4)CC3)cc12 was read as LDHA block 0.1, TDP1 cell noCPT 16.4µM* and DT40 TDP1 CPT inconclusive.
For Cc1ccc(C)c(OCC(=O)O/N=C(\N)c2ccccn2)c1 the results were LDHA block 1.3, TDP1 cell noCPT -13.2%, VP16 counter 5.4%, IL1B secr inh -19.2, DT40 TDP1 CPT 2.6% and RORgamma inh 15.1%.
Screening Cc1nc2ccccc2nc1SC(C)C(=O)N1CCOCC1 (stereo unspecified) returned LDHA block -0.2.
Screening Cc1ccc(N2CCN(C(=O)c3[nH]c(C(F)(F)F)nc3-c3ccccc3)CC2)cc1 returned LDHA block -1.5, TDP1 cell noCPT inconclusive, IL1B secr inh 43.6 and DT40 TDP1 CPT inconclusive.
`CCc1ccc(OCCSc2nc(-c3cccc(C)c3)nc3cc(=O)[nH]n23)cc1` gave LDHA block -3.4, TDP1 cell noCPT inconclusive and DT40 TDP1 CPT 23.1µM*.
